This note sets out measurements from the supplement of paper PMC9262897, “Low-cost anti-mycobacterial drug discovery using engineered E. coli” (Nature Communications, 2022).

Structures can show the parent of a compound that is named as a salt. ± gives the standard deviation of the averaged measurements.

The first test deals with E. coli TESEC Mtb Alr. As to the kind of experiment: growth (OD600 after 10 h); higher = more growth (less inhibition). The note with it: arabinose 1000000 nM; compound 0.1 mM; raw OD600 reference: median of DMSO wells 0.193, cell-free background 0.041. On the procedure:
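TESEC Mtb Alr E. coli, or the Alr+ wild-type control, in 384-well plates with Prestwick library compounds at 0.1 mM and 1% DMSO, across arabinose induction levels of 1E3 to 1E7 nM. Growth is read as OD600 after 10 h at 37 °C in triplicate biological replicates.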
As to `CC(=O)Nc1ccc(OCC(O)CNC(C)C)cc1` (stereo not given) [Practolol], the growth amounted to 0.19 ± 0.016. The compound `CN(C)CCOC(=O)COc1ccc(Cl)cc1` [Meclofenoxate hydrochloride] registered a growth of 0.184 ± 0.0027. As for `NCCNCCNCCNCCN` [Tetraethylenepentamine pentahydrochloride], the growth worked out at 0.181 ± 0.011. On the same count and under the same terms, in the case of `C#C[C@]1(O)CC[C@H]2[C@@H]3CCC4=CC(=O)CC[C@@H]4[C@H]3CC[C@@]21C` [Norethindrone] it was 0.1044 ± 0.00092.

As to `Nc1c(Br)cc(Br)cc1CN[C@H]1CC[C@H](O)CC1` [Ambroxol hydrochloride], the growth stood at 0.1617 ± 0.0016. With `Clc1ccc(C(c2ccccc2Cl)C(Cl)Cl)cc1` (stereo not given) [Mitotane], the growth was 0.0935 ± 0.018. Same read-out and setting: in the case of `Cc1nc2ccccn2c(=O)c1CCN1CCC(C(=O)c2ccc(F)cc2)CC1` [Pirenperone] it was 0.178 ± 0.0069; in that of `O=c1cc(-c2ccc(O)c(O)c2)oc2cc(O)cc(O)c12` [Luteolin], 0.0567 ± 0.0052.

For the compound `CC[N+](C)(C)c1cccc(O)c1` [Edrophonium chloride], the growth amounted to 0.192 ± 0.012. `CCn1cc(C(=O)O)c(=O)c2cc(F)c(N3CCNC(C)C3)c(F)c21` (stereo not given) [Lomefloxacin hydrochloride] came in with a growth of 0.03983 ± 0.00025.

The test is the same for the next values; noted with them: arabinose 10000000 nM; compound 0.1 mM; raw OD600 reference: median of DMSO wells 0.146, cell-free background 0.041.
Turning to `CCCNC(C)(C)COC(=O)c1ccccc1` [Meprylcaine hydrochloride], the growth was 0.133 ± 0.0041. On to `CN1CCC(=C2c3ccccc3CCc3cccnc32)CC1` [Azatadine maleate], for which the growth was 0.132 ± 0.0041. On the same count and under the same terms, in the case of `CNC(=C[N+](=O)[O-])NCCSCc1csc(CN(C)C)n1` [Nizatidine] it was 0.14 ± 0.0024; in that of `Fc1ccc(C(c2ccc(F)cc2)N2CCN(C/C=C/c3ccccc3)CC2)cc1` [Flunarizine dihydrochloride], 0.0509 ± 0.0027. `CC(C(=O)O)c1cccc(C(=O)c2ccccc2)c1` (stereo not given) [Ketoprofen] came in with a growth of 0.145 ± 0.0059.

`C1N2CN3CN1CN(C2)C3` [Methenamine] registered a growth of 0.14 ± 0.0044. Compound `Cc1c(N(C)CS(=O)(=O)O)c(=O)n(-c2ccccc2)n1C` [Dipyrone] yielded a growth of 0.157 ± 0.0028. In the case of `Cc1onc(-c2ccccc2)c1-c1ccc(S(N)(=O)=O)cc1` [Valdecoxib], the growth was 0.122 ± 0.0014. `O=C(C1CCCCC1)N1CC(=O)N2CCc3ccccc3C2C1` (stereo not given) [Praziquantel] displayed a growth of 0.141 ± 0.0052. Compound `Clc1ccc(Cn2c(CN3CCCC3)nc3ccccc32)cc1` [Clemizole hydrochloride] gave a growth of 0.06017 ± 0.00057. The compound `O=C(O)c1ccccc1OP(=O)(O)O` [Fosfosal] showed a growth of 0.137 ± 0.0018. In the case of `COc1ccc(C2CNC(=O)C2)cc1OC1CCCC1` (stereo not given) [Rolipram], the growth was found to be 0.14 ± 0.0022. Compound `CCC1=C(C)CN(C(=O)NCCc2ccc(S(=O)(=O)NC(=O)N[C@H]3CC[C@H](C)CC3)cc2)C1=O` [Glimepiride] returned a growth of 0.155 ± 0.0053. As to `CC(=O)Nc1c(I)c(C(=O)N[C@H]2C(O)O[C@H](CO)[C@@H](O)[C@@H]2O)c(I)c(N(C)C(C)=O)c1I` (stereo not given in full) [Metrizamide], the growth turned out to be 0.16 ± 0.0066. In the case of `CN(C(=O)C(Cl)Cl)c1ccc(OC(=O)c2ccco2)cc1` [Diloxanide furoate], the growth was found to be 0.167 ± 0.004.

The compound `Cc1c(Cl)cccc1Nc1ccccc1C(=O)O` [Tolfenamic acid] gave a growth of 0.0598 ± 0.0014. `COc1ccc(C(=O)CC(=O)c2ccc(C(C)(C)C)cc2)cc1` [Avobenzone] gave a growth of 0.109 ± 0.0074. In turn, `NCc1ccccc1CC(=O)N[C@@H]1C(=O)N2C(C(=O)O)=C(CSc3nnnn3CC(=O)O)CS[C@H]12` [Ceforanide] showed a growth of 0.206 ± 0.0071. The same measure, in the same setting: the value for `CN(C)CCCN1c2ccccc2CCc2ccccc21` [Imipramine hydrochloride] was 0.175 ± 0.011. Turning to `COc1ccc(-c2cc(=O)c3c(O)cc(O[C@@H]4O[C@H](CO[C@@H]5O[C@@H](C)[C@H](O)[C@@H](O)[C@H]5O)[C@@H](O)[C@H](O)[C@H]4O)cc3o2)cc1O` [Diosmin], the growth amounted to 0.1645 ± 0.00064. In turn, `COC(=O)N/N=C/c1c[n+]([O-])c2ccccc2[n+]1[O-]` [Carbadox] displayed a growth of 0.142 ± 0.0022. Compound `N=C(N)NC(=O)c1nc(Cl)c(N)nc1N` [Amiloride hydrochloride dihydrate] registered a growth of 0.15 ± 0.0063. `Nc1nc(Cl)nc2c1ncn2[C@H]1C[C@H](O)[C@@H](CO)O1` [Cladribine] showed a growth of 0.07457 ± 0.00035.

Compound `CO[C@@]1(NC(=O)C2SC(=C(C(N)=O)C(=O)O)S2)C(=O)N2C(C(=O)O)=C(CSc3nnnn3C)CS[C@@H]21` (stereo not given in full) [Cefotetan] showed a growth of 0.03917 ± 5.8e-05.

As for `CC(=O)O[C@H]1C[C@@]2(C)[C@@H](C[C@@H](O)[C@H]3[C@@]4(C)CC[C@@H](O)[C@@H](C)[C@@H]4CC[C@@]32C)/C1=C(\CCC=C(C)C)C(=O)O` [Fusidic acid sodium salt], the growth was 0.04237 ± 0.00032. `COc1ccc(CN(CCN(C)C)c2ccccn2)cc1` [Pyrilamine maleate] gave a growth of 0.135 ± 0.0052.

For `C#C[C@]1(O)CC[C@H]2[C@@H]3CCC4=Cc5oncc5C[C@]4(C)[C@H]3CC[C@@]21C` [Danazol], the growth stood at 0.152 ± 0.0057. In the case of `CCN(CC)C(C)CN1c2ccccc2Sc2ccccc21` (stereo not given) [Ethopropazine hydrochloride], the growth is 0.174 ± 0.0019. On the same count and under the same terms, the value for `CCCNC(C)C(=O)Nc1c(C)csc1C(=O)OC` (stereo not given) [Articaine hydrochloride] was 0.147 ± 0.0054. The compound `Cc1ccc(Cl)c(Nc2ccccc2C(=O)O)c1Cl` [Meclofenamic acid sodium salt monohydrate] registered a growth of 0.0628 ± 0.001. Still for that read-out and setting: in the case of `CC(=O)Nc1ccc(OCC(O)CNC(C)C)cc1` (stereo not given) [Practolol] it was 0.145 ± 0.0028. Compound `CN(C)CCOC(=O)COc1ccc(Cl)cc1` [Meclofenoxate hydrochloride] came in with a growth of 0.138 ± 0.0014.

`NCCNCCNCCNCCN` [Tetraethylenepentamine pentahydrochloride]: the growth turned out to be 0.136 ± 0.0077.

For `C#C[C@]1(O)CC[C@H]2[C@@H]3CCC4=CC(=O)CC[C@@H]4[C@H]3CC[C@@]21C` [Norethindrone], the growth worked out at 0.134 ± 0.0033. Same read-out and setting: in the case of `Nc1c(Br)cc(Br)cc1CN[C@H]1CC[C@H](O)CC1` [Ambroxol hydrochloride] it was 0.149 ± 0.0085. `Clc1ccc(C(c2ccccc2Cl)C(Cl)Cl)cc1` (stereo not given) [Mitotane] showed a growth of 0.133 ± 0.013. As for `Cc1nc2ccccn2c(=O)c1CCN1CCC(C(=O)c2ccc(F)cc2)CC1` [Pirenperone], the growth was found to be 0.147 ± 0.007. In turn, `O=c1cc(-c2ccc(O)c(O)c2)oc2cc(O)cc(O)c12` [Luteolin] gave a growth of 0.0518 ± 0.0022. Same read-out and setting: the value for `CC[N+](C)(C)c1cccc(O)c1` [Edrophonium chloride] was 0.144 ± 0.0031. The compound `CCn1cc(C(=O)O)c(=O)c2cc(F)c(N3CCNC(C)C3)c(F)c21` (stereo not given) [Lomefloxacin hydrochloride] showed a growth of 0.04157 ± 0.00015.
